Assay outcomes: PubChem, The Scripps Research Institute Molecular Screening Center
GSTO1 counter: inhibitors of recombinant GSTO1, primary screen, counter-screen for RBBP9 inhibitor project, biochemical, fluorescence polarization; inhibition, % at 5.96 µM; activity-based probe fluorescence polarization; Glutathione S-transferase omega-1 (Homo sapiens), P78417; 300,000 tested, 1.1% active;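 active = inhibition above the campaign mean inhibition plus 3 SD, cut at about 35% in these data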;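 note: 0% = GSTO1-1 with DMSO and 100% = wells lacking GSTO1-1 enzyme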
PME-1 primary: PME-1 inhibitors via competitive probe labeling, primary screen, biochemical, fluorescence polarization, FP-Rh probe, HTS; inhibition, % at 5.9 µM; recombinant PME-1; Protein phosphatase methylesterase 1 (Homo sapiens), Q9Y570; 320,000 tested, 0.53% active;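 active = inhibition above the campaign mean of all compounds plus 3 SD, cut at about 26% in these data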;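 note: competitive labeling of PME-1 active site by serine hydrolase directed probe; 0% = PME-1 with DMSO and 100% = wells lacking PME-1 enzyme; inhibitors block probe labeling so polarization falls and inhibition rises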
Target sequence (Q9Y570 whole entry, looked up): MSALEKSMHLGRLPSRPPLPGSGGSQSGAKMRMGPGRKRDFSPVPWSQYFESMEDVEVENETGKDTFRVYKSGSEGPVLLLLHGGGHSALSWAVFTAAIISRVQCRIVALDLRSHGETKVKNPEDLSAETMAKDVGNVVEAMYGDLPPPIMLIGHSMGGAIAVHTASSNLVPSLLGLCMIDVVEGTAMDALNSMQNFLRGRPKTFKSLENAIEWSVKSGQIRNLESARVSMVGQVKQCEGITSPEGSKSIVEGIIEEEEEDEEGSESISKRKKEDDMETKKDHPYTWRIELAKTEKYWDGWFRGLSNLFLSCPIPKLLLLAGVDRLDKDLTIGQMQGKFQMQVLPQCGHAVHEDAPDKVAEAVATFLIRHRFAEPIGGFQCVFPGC
LYPLA2 inh: LYPLA2 inhibitors, primary screen, counter-screen for PME1 inhibitor project, biochemical, fluorescence polarization, FP-Rh probe ABPP; Acyl-protein thioesterase 2 (Homo sapiens), O95372; recombinant LYPLA2; inhibition, % at 5.9 µM; 320,000 tested, 0.38% active;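 active = inhibition above the screen-wide mean plus 3 SD, limit set per campaign, cut at about 26% in these data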;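 note: 0% = LYPLA2 with DMSO and 100% = wells lacking LYPLA2 enzyme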
LYPLA1 inh: LYPLA1 inhibitors, primary screen, counter-screen for PME1 inhibitor project, biochemical, fluorescence polarization, FP-Rh probe ABPP | Acyl-protein thioesterase 1 (Homo sapiens), O75608 | recombinant LYPLA1 | inhibition, % at 5.9 µM | 320,000 tested, 0.16% active;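 active = inhibition above the mean of all tested compounds plus 3 SD, set per campaign, cut at about 14% in these data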;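 note: inhibitors block serine hydrolase probe labeling of LYPLA1 so polarization falls; 0% = enzyme with DMSO and 100% = wells lacking LYPLA1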
Fam108B counter: mouse Fam108B serine hydrolase inhibitors, primary screen, counter-screen for RBBP9 inhibitor project, biochemical, fluorescence polarization. recombinant Fam108B, FP-Rh probe fluorescence polarization. inhibition, % at 9.51 µM. 300,000 tested, 0.33% active;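 active = inhibition above the screen mean inhibition plus 3 SD, computed separately per campaign, cut at about 18% in these data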;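 note: inhibitors lower polarization as less probe binds the enzyme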
PAD4 FP inh: human PAD4 inhibitors, primary screen, biochemical, fluorescence polarization, 1536-well format; Protein-arginine deiminase type-4 (Homo sapiens), Q9UM07; recombinant PAD4, RCA probe fluorescence polarization; inhibition, % at 6.36 µM; 330,000 tested, 0.41% active;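 active = percent inhibition above a cutoff equal to the mean of all tested compounds plus 3 SD, cut at about 15% in these data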;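 note: 0% = PAD4 with RCA probe and DMSO and 100% = probe without PAD4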
Fam108b confirm: mouse Fam108b serine hydrolase inhibitors, confirmation, counter-screen for RBBP9 inhibitor project, biochemical, fluorescence polarization, triplicate | 930 tested, 44% active | shares compounds with Fam108B counter | AID 1978, 2009 | recombinant Fam108b, FP-Rh probe fluorescence polarization | inhibition, % at 9.51 µM;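 active = inhibition above a limit from the primary screen, the mean over all compounds plus 3 SD, cut at about 19% in these data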;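 note: 0% = median of active Fam108b wells and 100% = catalytically dead S170A mutant; inhibitors free the probe so polarization falls as inhibition rises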
Fam108b inh: inhibition of mouse Fam108b by HTS hits, late-stage follow-up, biochemical, gel-based ABPP, soluble recombinant form. shares compounds with Fam108B counter. fluorophosphonate probe. inhibition, % at 20 µM. 260 tested, 44% active. AID 588649, 2011; in the data active = inhibition above about 40%
GSTO1 inh conf: GSTO1 inhibitor hit confirmation, counter-screen for RBBP9 inhibitor project, biochemical, fluorescence polarization, triplicate | AID 2176, 2009 | recombinant GSTO1, probe fluorescence polarization | inhibition, % at 5.96 µM | shares compounds with GSTO1 counter | 2,400 tested, 54% active;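 active = inhibition above the primary screen's cutoff, its mean inhibition plus 3 SD, cut at about 35% in these data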;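 note: loss of polarization as inhibitors block binding of rhodamine sulfonate ester activity probe; 0% = GSTO1 with DMSO and 100% = wells lacking GSTO1 enzyme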
LYPLA1 confirm: LYPLA1 inhibitors, retest, confirmation, counter-screen for PME1 inhibitor project, biochemical, fluorescence polarization, FP-Rh probe ABPP; shares compounds with LYPLA1 inh; recombinant LYPLA1; inhibition, % at 5.9 µM; 480 tested, 69% active; AID 2233, 2010;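 active = mean inhibition across replicates above the hit cutoff set in the primary screen, cut at about 15% in these data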;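 note: loss of FP-Rh probe labeling of LYPLA1 seen as lower polarization; 0% = LYPLA1 with DMSO and 100% = wells lacking LYPLA1 enzyme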
LYPLA2 confirm: LYPLA2 inhibitors, retest, confirmation, counter-screen for PME1 inhibitor project, biochemical, fluorescence polarization, FP-Rh probe ABPP; shares compounds with LYPLA2 inh; recombinant LYPLA2; inhibition, % at 5.9 µM; 1,100 tested, 72% active; AID 2232, 2010;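 active = mean inhibition across replicates above the hit cutoff set in the primary screen, cut at about 26% in these data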;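 note: blocked labeling of the enzyme by serine hydrolase FP-Rh probe lowers polarization; 0% = enzyme with DMSO and 100% = wells lacking LYPLA2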
PAD4 FP conf: human PAD4 inhibitors, confirmation, biochemical, fluorescence polarization. AID 488796, 2010. inhibition, % at 6.36 µM. recombinant PAD4, RCA probe fluorescence polarization. 1,200 tested, 28% active. shares compounds with PAD4 FP inh;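 active = mean inhibition across replicates above the hit cutoff set by the earlier primary screen, cut at about 15% in these data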;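 note: inhibitors block active-site labeling by the probe so polarization falls; 0% = PAD4 with probe and DMSO and 100% = probe without PAD4 enzyme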
An asterisk follows results filed as active; · = no result given; + = active, no number. Most compounds without a hit are left out; they make up all but 1.8% or so of the library.

SMILES	GSTO1 counter	PME-1 primary	LYPLA2 inh	LYPLA1 inh	Fam108B counter	PAD4 FP inh	Fam108b confirm	GSTO1 inh conf	LYPLA1 confirm	LYPLA2 confirm	PAD4 FP conf	others
O=C(O)CCNc1ccc(NCCC(=O)O)c2c1C(=O)c1ccccc1C2=O	18	27*	24	9	36*	22*	26*	·	·	·	11
Cn1c(=O)cc2c3c(c(N4CCCCC4)ccc31)C(=O)c1ccccc1-2	39*	40*	38*	28*	24*	70*	19*	24	20*	28*	37*
CCNc1ccc2noc3c2c1C(=O)c1ccccc1-3	94*	111*	118*	108*	115*	112*	149*	76*	108*	112*	102*	Fam108b inh=95*
CCOc1ccc2nc3cc(NCc4ccc(OC)cc4)ccc3c(N)c2c1	50*	5	37*	19*	24*	-7	-8	32	-9	-25	·
COc1ccccc1-n1cc(C(=O)NCC(=O)NCc2ccc(F)cc2)c2ccccc2c1=O	-1	6	4	0	4	3	·	·	·	·	·
O=c1[nH]cnc2cc(-c3ccc(Br)cc3)sc12	15	-21	-12	-10	-19	-5	·	·	·	·	·
CCCCCCCCC[n+]1cccc2c3ccccc3ccc21	7	-8	19	0	3	6	·	·	·	·	·
CCn1c(CSc2n[nH]c(N)n2)nc2cc(C(=O)O)ccc21	22	31*	38*	39*	30*	51*	41*	·	35*	35*	58*	Fam108b inh=0
COC(=O)c1cc(C)nc2c1C(=O)C(=O)C=C2N1CCOCC1	99*	36*	79*	72*	71*	72*	82*	95*	91*	93*	67*	Fam108b inh=0
CN(C(=O)c1ccc(-c2nn(C)c(=O)c3ccccc23)cc1)C1CCCCC1	7	1	3	5	2	-4	·	·	·	·	·
CCn1c(CSc2nnc3ccccn23)nc2cc(C(=O)O)ccc21	29	41*	43*	39*	50*	47*	55*	·	52*	51*	77*	Fam108b inh=0
Cc1csc(NC(=O)c2ccc(COc3ccccc3)o2)n1	4	2	-8	-11	-5	5	·	·	·	·	·
CCOC(=O)c1c(C)nc2c(c1-c1ccccc1)C(=O)c1ccccc1-2	-1	5	6	3	4	-5	·	·	·	·	·
CC(C)C[C@H](NC(=O)N1CCn2c1nc1ccccc12)C(=O)NC1CCCCC1	-2	-4	5	1	1	7	·	·	·	·	·
